For the test, the system named is Vero E6 infected with SARS-CoV-2. Briefly: SARS-CoV-2 infection rate relative to infected DMSO; higher = more infection, active = 60 or less. Particulars: 24 h.
`C=CC(=O)N1CCC(Oc2cc3c(Nc4ccc(Cl)c(Cl)c4F)ncnc3cc2OC)CC1` [poziotinib] (10 µM): the SARS-CoV-2 infection rate is 108% (inactive).

`C[C@H](CCC(=O)O)[C@H]1CC[C@H]2[C@@H]3C[C@H](O)[C@@H]4C[C@H](O)CC[C@]4(C)[C@H]3CC[C@]12C` [Hyodeoxycholic acid (HDCA)] (10 µM): the SARS-CoV-2 infection rate was 102% (inactive).

Take `CCC1(c2c[nH]cn2)Cc2ccccc2C1` [atipamezole] (10 µM): the SARS-CoV-2 infection rate is 112% (inactive).

On to `O=C(O)c1ccc(OCCn2ccnc2)cc1` [dazoxiben] (10 µM), for which the SARS-CoV-2 infection rate was 99% (inactive).

As to `CCCn1c(=O)c2nc(-c3ccccc3)[nH]c2n(CCC)c1=O` [1,3-dipropyl-8-phenylxanthine] (10 µM), the SARS-CoV-2 infection rate is 104% (inactive).

Turning to `COC(=O)c1ccc2c(c1)nc(NC(=O)c1ccccc1)n2CCCc1ccccc1` (10 µM), the SARS-CoV-2 infection rate was 94.5% (inactive).

With `CC(=O)NCCCCCC(=O)O` [acexamic-acid] (10 µM), the SARS-CoV-2 infection rate was 112% (inactive).

As for `Cc1cccc(C)c1-n1c(=O)c2cnc(Nc3ccc(N4CCN(C)CC4)cc3)nc2n2c3ccccc3nc12` (0.833333 µM), the SARS-CoV-2 infection rate is 104% (inactive).

`NCCCS(=O)(=O)O` [tramiprosate] (10 µM): the SARS-CoV-2 infection rate was 104% (inactive).

For the compound `C=CCOc1ccccc1OCC(O)CNC(C)C` (stereo not given) [oxprenolol] (10 µM), the SARS-CoV-2 infection rate was 114% (inactive).

Consider `Cc1cccc(C)c1NC(=O)[C@@H](C)N` [tocainide] (10 µM), for which the SARS-CoV-2 infection rate was 109% (inactive).

`CC(C)C[C@H](NC(=O)[C@@H](COC(C)(C)C)NC(=O)[C@H](Cc1ccc(O)cc1)NC(=O)[C@H](CO)NC(=O)[C@H](Cc1c[nH]c2ccccc12)NC(=O)[C@H](Cc1cnc[nH]1)NC(=O)[C@@H]1CCC(=O)N1)C(=O)N[C@@H](CCCNC(=N)N)C(=O)N1CCC[C@H]1C(=O)NNC(N)=O` [goserelin-acetate] (10 µM): the SARS-CoV-2 infection rate was 109% (inactive).

For `COc1cc(NC(=O)c2cccc(-n3cc(NC(=O)Nc4cccc(C)c4)cn3)c2)cc(OC)c1OC` (10 µM), the SARS-CoV-2 infection rate was 104% (inactive).

On to `CO/N=C(\C(=O)N[C@@H]1C(=O)N2C(C(=O)O)=C(CSC(=O)c3ccco3)CS[C@H]12)c1csc(N)n1` (10 µM), for which the SARS-CoV-2 infection rate is 104% (inactive).

As to `O=C(Nc1ccc(C(=O)O)c(O)c1)c1ccccc1` [benzoylpas] (10 µM), the SARS-CoV-2 infection rate was 91.5% (inactive).

On to `C=CC[C@@H]1/C=C(\C)C[C@H](C)C[C@H](OC)[C@H]2O[C@@](O)(C(=O)C(=O)N3CCCC[C@H]3C(=O)O[C@H](/C(C)=C/[C@@H]3CC[C@@H](O)[C@H](OC)C3)[C@H](C)[C@@H](O)CC1=O)[C@H](C)C[C@@H]2OC` [tacrolimus] (10 µM), for which the SARS-CoV-2 infection rate is 93% (inactive).

Turning to `COc1ccc(CCNCc2ccc(OCc3ccc(Cl)nc3)c(OC)c2)cc1OC` (10 µM), the SARS-CoV-2 infection rate is 98% (inactive).

With `COc1ccc2[nH]cc(CCNC(C)=O)c2c1` [melatonin] (10 µM), the SARS-CoV-2 infection rate was 105% (inactive).

On to `CC1=C(C(=O)OC2CCCCC2)C(c2ccc([N+](=O)[O-])cc2)C2=C(CC(C)(C)CC2=O)N1` (stereo not given) (0.833333 µM), for which the SARS-CoV-2 infection rate is 104% (inactive).

Turning to `Cc1nnsc1C(=O)Nc1ccc(-n2nc(C(F)(F)F)cc2C(F)(F)F)cc1` (10 µM), the SARS-CoV-2 infection rate is 106% (inactive).

Regarding `CN1C(=O)/C(=C2/C(=O)Nc3ccccc32)c2ccccc21` [meisoindigo] (0.833333 µM), the SARS-CoV-2 infection rate was 96.5% (inactive).

As for `CC(C)[C@H](NS(=O)(=O)c1ccc(-c2ccc(Br)cc2)cc1)C(=O)O` (10 µM), the SARS-CoV-2 infection rate is 107% (inactive).

With `CN1c2cc3c(cc2N=C(c2ccc(C(=O)O)cc2)c2ccccc21)C(C)(C)CCC3(C)C` (0.833333 µM), the SARS-CoV-2 infection rate is 107% (inactive).

Turning to `CCCCc1cc2ccccc2c(OCCN(C)C)n1` [dimethisoquin] (10 µM), the SARS-CoV-2 infection rate is 71.5% (inactive).

For `C[C@@H]1CC[C@@]2(OC1)O[C@H]1C[C@H]3[C@@H]4CC=C5C[C@@H](O[C@@H]6O[C@H](CO)[C@@H](O[C@@H]7O[C@@H](C)[C@H](O)[C@@H](O)[C@H]7O)[C@H](O)[C@H]6O[C@@H]6O[C@@H](C)[C@H](O)[C@@H](O)[C@H]6O)CC[C@]5(C)[C@H]4CC[C@]3(C)[C@H]1[C@@H]2C` [dioscin] (10 µM), the SARS-CoV-2 infection rate is 101% (inactive).

Consider `O=C(O)CCCO` (10 µM), for which the SARS-CoV-2 infection rate was 104% (inactive).

Consider `COc1ccc(Nc2nccc(NCCO)n2)cc1` [cardiogenol-C] (10 µM), for which the SARS-CoV-2 infection rate is 100% (inactive).

For `O=Nc1ccc(O)c2ncccc12` (10 µM), the SARS-CoV-2 infection rate is 108% (inactive).

For the compound `CCC(=O)O[C@@H](O[P@@](=O)(CCCCc1ccccc1)CC(=O)N1C[C@H](C2CCCCC2)C[C@H]1C(=O)O)C(C)C` [fosinopril] (10 µM), the SARS-CoV-2 infection rate was 104% (inactive).

Take `Cc1ccc(C(=O)c2cc(O)c(O)c([N+](=O)[O-])c2)cc1` [tolcapone] (10 µM): the SARS-CoV-2 infection rate is 110% (inactive).

Regarding `CO[C@H]1C[C@H](O[C@@H]2/C(C)=C/C[C@@H]3C[C@@H](C[C@]4(CC[C@H](C)[C@@H](C5CCCCC5)O4)O3)OC(=O)[C@@H]3C=C(C)/C(=N/O)[C@H]4OC/C(=C\C=C\[C@@H]2C)[C@]43O)O[C@@H](C)[C@@H]1O` [selamectin] (10 µM), the SARS-CoV-2 infection rate is 71% (inactive).

In the case of `O=c1[nH]nc2c3c(cccc13)N=C(CN1Cc3ccccc3C1)N2` (10 µM), the SARS-CoV-2 infection rate was 91% (inactive).

Consider `CN(CC[C@@H](Oc1ccc(-c2ccccc2)cc1)c1ccc(F)cc1)CC(=O)O` (10 µM), for which the SARS-CoV-2 infection rate is 108% (inactive).

Turning to `C[C@H]1[C@H](OC(=O)CCC(=O)O)O[C@@H]2O[C@@]3(C)CC[C@H]4[C@H](C)CC[C@@H]1[C@@]24OO3` [artesunate] (0.833333 µM), the SARS-CoV-2 infection rate was 97% (inactive).

Take `Cc1ccccc1C(=O)Nc1ccc(C(=O)N2CCCC(N(C)C)c3ccccc32)cc1` (stereo not given) [mozavaptan] (0.833333 µM): the SARS-CoV-2 infection rate was 117% (inactive).

For `CCC(=O)[C@@]1(C)[C@H](C)C[C@H]2[C@@H]3CCC4=CC(=O)C=C[C@]4(C)[C@H]3[C@@H](O)C[C@@]21C` [rimexolone] (10 µM), the SARS-CoV-2 infection rate is 98.5% (inactive).

With `CC(C)[C@@H](C)/C=C/[C@@H](C)[C@H]1CC[C@H]2/C(=C/C=C3\C[C@@H](O)CC[C@@H]3C)CCC[C@]12C` [dihydrotachysterol] (10 µM), the SARS-CoV-2 infection rate was 106% (inactive).

Take `CCOc1ccccc1OC(c1ccccc1)C1CNCCO1` (stereo not given) [reboxetine] (10 µM): the SARS-CoV-2 infection rate was 113% (inactive).

Take `CCCN1CCC[C@@H]2Cc3n[nH]cc3C[C@H]21` [quinpirol-(-)] (10 µM): the SARS-CoV-2 infection rate was 92.5% (inactive).

As for `C[C@H]1C[C@@H]2[C@H]([C@@H](O)C[C@@]3(C)[C@H]2CC[C@]3(O)C(=O)CO)[C@@]2(C)C=CC(=O)C=C12` [methylprednisolone] (10 µM), the SARS-CoV-2 infection rate is 108% (inactive).

Source of the values: the supplement of paper PMC13380429.
